Experimental data as given in PubChem BioAssay AID2061324 (National Center for Advancing Translational Sciences (NCATS), 2025).
Records with an inconclusive call do not appear. Activity calls are given as the source filed them. The call rests on the fitted dose curve; in most records, active means well fitted inhibition curve with a large enough effect; inconclusive means small, poorly fitted or top-dose-only effect; inactive means flat fitted curve, though single readings scatter. Square brackets hold non-standard residues; d marks the D form. Peptide text beside a SMILES is read from it. Dolaproine = CO[C@@H]([C@@H]1CCCN1)[C@@H](C)C(=O)O; Dil = CC[C@H](C)[C@H](NC)[C@@H](CC(=O)O)OC; NMeV = CN[C@H](C(=O)O)C(C)C

Test: Identification of antibody-drug conjugate (ADC) payloads which are substrates of ATP-binding cassette drug efflux transporters: ABCG2-HEK293-pcDNA cell line
Settings: ABCG2-HEK293 transfected cells viability, CellTiter-Glo, 48 h
Text: Antibody-drug conjugates (ADCs) feature an antibody recognizing a specific protein joined to a potent toxic payload. Numerous antibody-drug conjugates have received FDA approval; however, clinical resistance arises. Resistance mechanisms include decreased expression or mutation of the antibody target, impaired payload release, or increased expression of ATP-binding cassette (ABC) efflux transporters associated with multidrug resistance. We therefore sought to characterize the interaction of ABC multidrug transporters with ADC payloads. We performed a high-throughput screen with 27 common ADC payloads using cells lines expressing ABC transporters P-glycoprotein (P-gp, encoded by ABCB1) or ABCG2 (encoded by ABCG2). Confirmatory assays were also performed using cells transfected to express P-gp, ABCG2, or MRP1 (encoded by ABCC1). Several commonly used ADC payloads were substrates of P-gp, including calicheamicin gamma1, monomethyl auristatin E, DM1, and DM4. All the pyrrolobenzodiazepines tested - SJG136, SGD-1882, SG2057, and SG3199 - were substrates of P-gp, ABCG2, and MRP1. […] These findings highlight the risk of transporter-mediated resistance with certain ADC payloads and underscore the importance of selecting payloads that evade ABC transporter recognition in future ADC development.
HEK-293 cells were transfected with empty vector (pcDNA) or vector containing the human ABCB1 (MDR-19), ABCG2 (R-5), or ABCC1 gene (MRP1) and were maintained in EMEM with 2 mg/mL G418 added to maintain transporter expression. The HeLa derivative KB-3-1 and the P-gp overexpressing KB-8-5-11 subline were maintained in DMEM; KB-8-5-11 additionally received 100 ng/mL colchicine. H460 parental cells were obtained from the Division of Cancer Treatment and Diagnosis Tumor Repository, National Cancer Institute at Frederick, MD and were cultured in RPMI. The ABCG2 expressing subline H460 MX20 was generated by selecting H460 cells in 20 nM mitoxantrone. Media in all cases was supplemented with 10% FBS and 1% penicillin-streptomycin. We explored 27 common ADC payloads, in two orthogonal, paired cell line sets-a drug selected and transfected set for each transporter--to identify substrates of the ABC transporters P-gp and ABCG2. Compounds were sourced from Levena Biopharma (San Diego, CA), Selleck Chem (Houston, TX), ChemieTek (Indianapolis, IN), or Microsource Discovery Systems (Gaylordsville, CT). Screening was performed as previously described. Briefly, cells were plated at a density of 500 cells/well in 1536 well plates with compounds added using a 1536-head pin tool (Kalypsys, San Diego CA). Cells were incubated with cytotoxic drugs and processed with CellTiter Glo reagent (Promega, Madison, WI) to determine viability after 48 hours. P-gp substrates were identified by comparing compound activity between paired sets of low-expressing (sensitive) and over-expressing (resistant) cell lines.

**Q.** For CC[C@H](C)[C@@H]([C@H](N)CC(=O)N1CCC[C@H]1[C@H](OC)[C@@H](C)C(=O)N[C@@H](Cc1ccccc1)c1nccs1)N(C)C(=O)[C@@H](NC(=O)[C@H](C(C)C)N(C)C)C(C)C, which Potency is on record?
**A.** 6 nM (active)

**Q.** Which Potency does the source give for Cc1nc(Nc2ncc(C(=O)Nc3c(C)cccc3Cl)s2)cc(N2CCN(CCO)CC2)n1 here?
**A.** 4750 nM (active)

**Q.** With COC(=O)c1cc2c3c(cc(O)c2[nH]1)N(C(=O)c1cc2cc(OC)c(OC)c(OC)c2[nH]1)CC3CCl (stereo unspecified) as the molecule, how does the Potency read?
**A.** 3.4 nM (active)

**Q.** For COc1cccc2c1C(=O)c1c(O)c3c(c(O)c1C2=O)C[C@@](O)(C(=O)CO)C[C@@H]3O[C@H]1C[C@H]2[C@H](O[C@@H]3[C@@H](OC)OCCN32)[C@H](C)O1, which Potency is on record?
**A.** 0.2 nM (active)

**Q.** For COc1cc2cc(c1Cl)N(C)C(=O)C[C@H](O)[C@]1(C)O[C@H]1[C@H](C)C1C[C@@](O)(NC(=O)O1)[C@H](OC)/C=C/C=C(\C)C2, which Potency is on record?
**A.** 4750 nM (active)

**Q.** With CC[C@H](C)[C@@H]([C@@H](CC(=O)N1CCC[C@H]1[C@H](OC)[C@@H](C)C(=O)N[C@@H](Cc1ccccc1)C(=O)O)OC)N(C)C(=O)[C@@H](NC(=O)[C@@H](NC)C(C)C)C(C)C (H-[NMeV]V[Dil][Dolaproine]F-OH) as the molecule, how does the Potency read?
**A.** 3360 nM (active)

**Q.** With CC(C)(C)OC(=O)Nc1ccc2[nH]c(C(=O)N3C[C@@H](CCl)c4c3cc(O)c3ccccc43)cc2c1 as the molecule, how does the Potency read?
**A.** 16.9 nM (active)

**Q.** Which Potency does the source give for CCN(C(C)=O)[C@H]1CO[C@@H](O[C@H]2[C@H](O[C@H]3C#C/C=C\C#C[C@]4(O)CC(=O)C(NC(=O)OC)=C3/C4=C\CSSSC)O[C@H](C)[C@@H](NO[C@H]3C[C@H](O)[C@H](SC(=O)c4c(C)c(I)c(O[C@@H]5O[C@@H](C)[C@H](O)[C@@H](OC)[C@H]5O)c(OC)c4OC)[C@@H](C)O3)[C@@H]2O)C[C@@H]1OC here?
**A.** 2.7 nM (active)

**Q.** Which Potency does the source give for CC[C@]1(O)CC2CN(CCc3c([nH]c4ccccc34)[C@@](C(=O)OC)(c3cc4c(cc3OC)N(C)[C@H]3[C@@](O)(C(=O)OC)[C@H](OC(C)=O)[C@]5(CC)C=CCN6CC[C@]43[C@@H]65)C2)C1 (stereo partly specified) here?
**A.** 300 nM (active)

**Q.** Which Potency does the source give for CCN[C@H]1CO[C@@H](O[C@H]2[C@H](O[C@H]3C#C/C=C\C#C[C@]4(O)CC(=O)C(NC(=O)OC)=C3/C4=C\CSSSC)O[C@H](C)[C@@H](NO[C@H]3C[C@H](O)[C@H](SC(=O)c4c(C)c(I)c(O[C@@H]5O[C@@H](C)[C@H](O)[C@@H](OC)[C@H]5O)c(OC)c4OC)[C@@H](C)O3)[C@@H]2O)C[C@@H]1OC here?
**A.** 1.1 nM (active)

**Q.** With CN(C)CCOc1ccc2[nH]c(C(=O)N3C[C@@H](CCl)c4c3cc(O)c3ccccc43)cc2c1 as the molecule, how does the Potency read?
**A.** 0.8 nM (active)
